Test systems include SK-MEL-2 melanoma; SN12C renal; UO-31 renal; TK-10 renal; ACHN renal; A498 renal; CCRF-CEM leukemia; MOLT-4 leukemia; EKVX NSCLC; CAKI-1 renal.
Holding throughout (experiment): NCI-60 one-dose screen, 48 h (100 = growth as untreated, 0 = no growth, -100 = all killed)
Conditions in all cases: 10 µM unless noted

Compounds without any hit were thinned out: in the full panel of roughly 83,000, 20% have a hit.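 Percent growth is the endpoint: 0 to 100 indicates growth inhibition (40 means 60% inhibition), 0 means no net growth, and negative values indicate cell death.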 A number with no mark means an inactive call. Calls of active or inactive are those of the source. Rule for the calls: active = growth percent below 10; inactive = the rest.

For the compound `Cc1ccc(Nc2c(C(N)=O)cnc3ccc(S(=O)(=O)Nc4cc(C)on4)cc23)cc1`, the growth with SK-MEL-2 melanoma is 109%; with SN12C renal, 97.9%; in the assay on UO-31 renal it was 78.2%; in the assay with TK-10 renal, 118%; in the assay with ACHN renal it was 89.2%; with A498 renal, 88.8%. The growth in the assay on CCRF-CEM leukemia is 100%; in the assay with MOLT-4 leukemia it was 101%.

With `COc1ccc(C(=O)c2cc(OC)c(OC)c(OC)c2)cc1/C=C/C(=O)c1cc(OC)c(OC)c(OC)c1`, the growth with SK-MEL-2 melanoma is 116%; in the assay with SN12C renal, 96.2%; in the assay with UO-31 renal it was 66.2%; in the assay with TK-10 renal it was 140%; in the assay with ACHN renal, 89.3%; in the assay on A498 renal, 96.2%. For the same compound, the growth was 60.5% in the assay on CCRF-CEM leukemia and 88.3% with MOLT-4 leukemia.

For `COc1ccc2c(c1)c(-c1nc(-c3c[nH]c4ncccc34)cs1)cn2C`, the growth was 60.9% with SK-MEL-2 melanoma; 29.3% with EKVX NSCLC; 74.5% with SN12C renal; 60.3% with TK-10 renal; 53.2% with ACHN renal; 55.1% with CAKI-1 renal. The growth in the assay on A498 renal was 60.1%; in the assay on CCRF-CEM leukemia it was 51.7%; in the assay on MOLT-4 leukemia, 54.5%.

With `Fc1ccc2nc(-c3cc(-c4ccc5c(c4)OCO5)n[nH]3)[nH]c2c1`, the growth in the assay with SK-MEL-2 melanoma is 42.7%; in the assay on SN12C renal it was 65.2%; in the assay with UO-31 renal, 73.4%; in the assay with TK-10 renal, 75.9%; in the assay with ACHN renal it was 49%; in the assay with CAKI-1 renal it was 41%. Moreover, the growth in the assay on A498 renal is 71.7%.

Consider `COc1ccc(-c2cc(/C=C/C(=O)c3ccc(N)cc3)[nH]n2)cc1`, for which the growth in the assay on SK-MEL-2 melanoma is 22.4%; in the assay with SN12C renal, 18.4%; with UO-31 renal, 39.6%; with TK-10 renal, 41.8%; with ACHN renal, 26.9%; in the assay on CAKI-1 renal, 38.7%. Besides, the growth with A498 renal was -16.8% (active).

Consider `COc1cc2c(cc1OC)C(=O)/C(=C/c1cc(-c3ccc4c(c3)OCO4)n[nH]1)C2`, for which the growth with SK-MEL-2 melanoma was 81.3%; in the assay on SN12C renal, 6.08% (active); with UO-31 renal, -72.6% (active); in the assay with TK-10 renal it was -9.8% (active); in the assay with ACHN renal it was -7.41% (active); in the assay with CAKI-1 renal it was 56.4%. For the same compound, the growth in the assay with A498 renal is 25.8%.

As to `COc1ccc2c(c1)C/C(=C\c1cc(-c3cc(OC)c(OC)c(OC)c3)n[nH]1)C2=O`, the growth with SK-MEL-2 melanoma is 94.7%; in the assay on SN12C renal it was 92.8%; in the assay with UO-31 renal, 76.6%; with TK-10 renal it was 111%; with ACHN renal, 81.7%; in the assay with CAKI-1 renal, 84.3%. In addition, the growth with A498 renal is 87.4%.

Turning to `Oc1cc(/C=C/c2nc(N3CCOCC3)c3cc(Cl)c(Cl)cc3n2)cc(O)c1O`, the growth with SK-MEL-2 melanoma is 102%; with SN12C renal, 104%; with UO-31 renal it was 95.2%; with TK-10 renal, 95.8%; with ACHN renal, 99.9%; in the assay with A498 renal it was 92.5%. Also, the growth in the assay on CCRF-CEM leukemia was 109%; with MOLT-4 leukemia it was 85.3%.

Take `O=c1c(CNc2ccc(S(=O)(=O)Nc3ncccn3)cc2)coc2ccccc12`: the growth in the assay on SK-MEL-2 melanoma is 95.9%; with SN12C renal, 90.1%; in the assay with UO-31 renal it was 74.9%; in the assay with TK-10 renal, 106%; in the assay on ACHN renal, 89.9%; with CAKI-1 renal, 130%. Also, the growth in the assay with A498 renal was 102%.

On to `Nc1c(C(=O)Nc2cccc(Br)c2)sc2nc3c(cc12)C(=O)CCC3`, for which the growth in the assay with SK-MEL-2 melanoma was 30.8%; in the assay on SN12C renal it was 45.2%; in the assay on UO-31 renal, 56.9%; in the assay on TK-10 renal it was 69%; with ACHN renal, 58.8%; with CAKI-1 renal, 64%. Besides, the growth in the assay with A498 renal is -3.99% (active).

As for `COc1ccc(-c2nc3ccccn3c2-c2nc3ccc(Cl)cc3[nH]2)cc1`, the growth in the assay with SK-MEL-2 melanoma is 97.5%; with SN12C renal, 97.3%; with UO-31 renal, 97.6%; in the assay with TK-10 renal, 103%; in the assay on ACHN renal, 86.3%; in the assay on CAKI-1 renal, 93.2%. Besides, the growth in the assay on A498 renal was 91.9%.

On to `NC1(N)C=CC2=C(C=C1)C1(N)C3=C(C=CC(N)(N)C=C3)N2C2(N)C3=C(C=CC(N)(N)C=C3)N1C1=C2C=CC(N)(N)C=C1`, for which the growth in the assay on SK-MEL-2 melanoma was 103%; in the assay with SN12C renal, 82.2%; with UO-31 renal, 59.9%; in the assay with TK-10 renal it was 119%; in the assay on ACHN renal, 83.5%; in the assay on CAKI-1 renal, 70.8%. For the same compound, the growth was 88.3% in the assay with A498 renal and 32.6% with MOLT-4 leukemia.

For the compound `Cn1cc(-c2nc(-c3c[nH]c4ncccc34)cs2)c2cc(Br)ccc21`, the growth is 77.6% with SK-MEL-2 melanoma; 75.2% with EKVX NSCLC; 87.1% in the assay on SN12C renal; 63.5% in the assay on TK-10 renal; 58.7% with ACHN renal; 78% with CAKI-1 renal. Also, the growth with A498 renal is 68.4%; with MOLT-4 leukemia it was 69.1%.

For the compound `COc1ccc(-c2cc(/C=C/C(=O)c3ccc(OC)c(OC)c3)[nH]n2)cc1`, the growth with SK-MEL-2 melanoma was 69.2%; in the assay with SN12C renal, 17.6%; with UO-31 renal, 36.4%; in the assay on TK-10 renal it was 31.4%; with ACHN renal it was 29.8%; in the assay with CAKI-1 renal, 62.8%. Besides, the growth in the assay on A498 renal was -4.05% (active).

Values taken from PubChem BioAssay (NCI).
